Measured values as given in ChEMBL document CHEMBL1157539, “Thousands of chemical starting points for antimalarial lead identification” (Nature, 2010).

Each compound was assayed on Plasmodium falciparum (assay: GSK_TCMDC: Inhibition of Plasmodium falciparum 3D7 in whole red blood cells, using parasite LDH activity as an index of growth. Test compounds present at 2uM).
Assay type: functional

Row | Compound | Inhibition
1 | Cc1[nH]c2c(C)cccc2c1C1CCN(CCC2CCN(C(=O)/C=C/c3ccc(Cl)c(Cl)c3)CC2)CC1 | 100%
2 | COc1ccc2c(-c3ccccc3)noc2c1 | 98%
3 | Clc1ccc2c(N3CCCNCC3)ccnc2c1 | 100%
4 | Cc1cc(C=C(P(=O)(OC(C)C)OC(C)C)P(=O)(OC(C)C)OC(C)C)c2ccccc2c1O | 85%
5 | Cc1cnc(C(=O)Nc2ccc(-c3cccc(-c4nc5ccccc5[nH]4)c3)cc2)cn1 | 93%
6 | CS(=O)(=O)Cc1ccc(Nc2nccc(-c3c(-c4cccc(NC(=O)c5c(F)cccc5F)c4)nn4ncccc34)n2)cc1 | 97%

Each compound was assayed on Plasmodium falciparum (assay: GSK_TCMDC: Inhibition of Plasmodium falciparum Dd2 in whole red blood cells, using parasite LDH activity as an index of growth. Test compounds present at 2uM).
Assay type: functional

Row | Compound | Inhibition
7 | O=C(Nc1ccccc1)Nc1cccc(-c2nn3c(OCCN4CCCC4)cccc3c2-c2ccncc2)c1 | 98%
8 | COc1ccc2ncc(F)c([C@H](O)CN3CCC(NCc4ccc5c(c4)NC(=O)CO5)CC3)c2c1.Cl | 100%
9 | CS(=O)(=O)CCNCc1nc(-c2ccc3ncnc(Nc4ccc(OCc5cccc(F)c5)c(Cl)c4)c3c2)cs1.Cl | 34%
10 | Cc1ccc(-n2c(Cc3cccc4ccccc34)nnc2SCCC#N)c(C)c1 | 98%
11 | Cc1cc(N[C@@H](Cc2ccccc2)C(=O)NC2CCCC2)nc(NCCOc2ccccc2)n1.O=C(O)C(F)(F)F | 48%
12 | O=C(NC1CC1)c1cnc(N2CCC(COc3cccc(F)c3)CC2)c(Cl)c1 | 87%
13 | C=C[C@]1(C)C[C@@H](OC(=O)c2cncn(COC)c2=O)[C@]2(C)[C@H](C)CC[C@]3(CCC(=O)[C@H]32)[C@@H](C)[C@@H]1O | 7%
14 | O=C(Nc1cccc(CN2CCCN(Cc3ccc4c(c3)OCO4)CC2)c1)c1ccc2ccccc2c1.O=C(O)C(F)(F)F | 14%
15 | Cc1cnc(NCC2CCCCC2)nc1N[C@@H](CC(C)C)C(=O)Nc1ccccc1.O=C(O)C(F)(F)F | 55%
16 | COc1cc(CCNc2nc(NCc3cccc4ccccc34)nc(N3CCC(N)CC3)n2)ccc1O.O=C(O)C(F)(F)F | 59%
17 | CCCCC(N)COc1cccc2c(-c3ccncc3)c(-c3cccc(NC(=O)Nc4ccccc4)c3)nn12 (stereo unspecified) | 82%
18 | COc1ccc(CN(C)CC(O)COc2ccc(NC(=O)c3cccc4c(=O)c5cccc(OC)c5[nH]c34)cc2)cc1OC (stereo unspecified) | 65%
19 | CCCN(Cc1ccc(OCC)cc1)Cc1cc(=O)c2cc(Cl)ccc2[nH]1 | 82%
20 | COc1ccc(CNCc2ccc(-c3ccc(-c4nc5cc(C(F)(F)F)ccc5[nH]4)s3)cc2)cc1.O=C(O)C(F)(F)F | 98%
21 | CN1CCC(C(=O)N(Cc2ccc(-c3ccc(CNCCc4ccc(S(C)(=O)=O)cc4)cn3)cc2)C2Cc3ccccc3C2)CC1.O=C(O)C(F)(F)F | 49%
22 | Oc1cccc(-c2cnc3ccc(NCc4ccc(F)cc4)nn23)c1 | 66%
23 | CN(C)/C(=N/C(=N)NCc1ccc(Cl)c(Cl)c1)NCCCCCCN/C(=N\C(=N)NCc1ccc(Cl)c(Cl)c1)N(C)C | 99%
24 | CC(=O)Nc1nc(C(=O)Nc2ccc(-c3ccc(-c4nc5cc(F)ccc5[nH]4)cc3)cc2)cs1 | 33%
25 | COc1ccc(CCNC(=O)c2cc(C)ccc2O)cc1-c1ccc(C(C)(C)C)cc1 | 94%
26 | CNCc1ccc2nc(-c3coc(Cc4cc(Cl)ccc4OCC(C)C)n3)[nH]c2c1.Cl | 95%

Row | Compound | Inhibition
27 | O=C1C(c2ccccc2)=C(Nc2ccc(Cl)cc2)c2ccccc21 | 59%
28 | CC(C)(C)SCC(O)Cn1c2ccc(Br)cc2c2cc(Br)ccc21 (stereo unspecified) | 79%
29 | COc1ccc(CN(C)CCCCc2ccc(NC(=O)COc3cccc4sc5ccccc5c(=O)c34)cc2)cc1OC.O=C(O)C(=O)O | 84%
30 | Clc1ccc2nnc(-c3c(Cl)cccc3Cl)n2n1 | 60%
31 | Cc1cc(=O)c(-c2ccc(Oc3ccc(Cl)cc3Cl)cc2)c(C)[nH]1 | 73%
32 | O=C(Nc1ccsc1)Nc1cccc(-c2cccc(-c3nc4cc(C(F)(F)F)ccc4[nH]3)c2)c1 | 100%
33 | CCCCN(Cc1cc(Cl)c(OCC)c(OC)c1)c1ccc(C(O)(C(F)(F)F)C(F)(F)F)cc1.O=C(O)C(F)(F)F | 97%
34 | CC(C)CN1CCCN(Cc2cccc(NC(=O)c3ccc(-c4ccccc4)cc3)c2)CC1.O=C(O)C(F)(F)F | 24%
35 | COc1ccccc1N1CCN(CCCCNC(=O)c2ccc(NC(=O)c3ccc4ccccc4c3)cc2)CC1 | 18%
36 | Cc1ccccc1C1CCN(C2CCC(NC(=O)/C=C/c3cc(F)cc(F)c3)CC2)CC1 (stereo unspecified) | 33%
37 | CN1CCN(c2ccnc3ccc(NC(=O)Nc4ccc(-c5ccccc5)cc4)cc23)CC1 | 41%
38 | CCN(CC)CCN(Cc1ccc(-c2ccc(C(F)(F)F)cc2)cc1)C(=O)Cn1c(CCc2ccc(F)cc2)nc(=O)c2sccc21.O=C(O)C(O)C(O)C(=O)O | 90%
39 | COc1ccc(CN(C)CCCc2ccc(NC(=O)Cc3ccc4nc(-c5ccccc5)ccc4c3)cc2)cc1OC | 0%
40 | CCC(C)NC(=O)Nc1ccc(-c2cccc(-c3nc4cc(C(F)(F)F)ccc4[nH]3)c2)cc1 (stereo unspecified) | 0%
41 | Cc1[nH]c2c(C)cccc2c1C1CCN(CCC2CCN(C(=O)/C=C/c3ccc(Cl)c(Cl)c3)CC2)CC1 | 79%
42 | COc1ccc2c(-c3ccccc3)noc2c1 | 34%
43 | Clc1ccc2c(N3CCCNCC3)ccnc2c1 | 99%
44 | Cc1cc(C=C(P(=O)(OC(C)C)OC(C)C)P(=O)(OC(C)C)OC(C)C)c2ccccc2c1O | 54%
45 | Cc1cnc(C(=O)Nc2ccc(-c3cccc(-c4nc5ccccc5[nH]4)c3)cc2)cn1 | 8%
46 | CS(=O)(=O)Cc1ccc(Nc2nccc(-c3c(-c4cccc(NC(=O)c5c(F)cccc5F)c4)nn4ncccc34)n2)cc1 | 93%
